Reference: article PMC4336329 (PLoS ONE, 2015)
In all, about 310,000 compounds went through this assay and about 14,000 (4.5%) showed an effect of 50% or more. Effects have a minus sign here. What follows is part of a selection rich in strong results, with near analogues and random picks from the rest.

molecular target: human ether-à-go-go-related gene (hERG) potassium channel (human, UniProt Q12809); test: primary screen, population patch clamp on CHO cells stably expressing hERG; higher = less effect of the substance
Sequence (Q12809 whole entry, looked up): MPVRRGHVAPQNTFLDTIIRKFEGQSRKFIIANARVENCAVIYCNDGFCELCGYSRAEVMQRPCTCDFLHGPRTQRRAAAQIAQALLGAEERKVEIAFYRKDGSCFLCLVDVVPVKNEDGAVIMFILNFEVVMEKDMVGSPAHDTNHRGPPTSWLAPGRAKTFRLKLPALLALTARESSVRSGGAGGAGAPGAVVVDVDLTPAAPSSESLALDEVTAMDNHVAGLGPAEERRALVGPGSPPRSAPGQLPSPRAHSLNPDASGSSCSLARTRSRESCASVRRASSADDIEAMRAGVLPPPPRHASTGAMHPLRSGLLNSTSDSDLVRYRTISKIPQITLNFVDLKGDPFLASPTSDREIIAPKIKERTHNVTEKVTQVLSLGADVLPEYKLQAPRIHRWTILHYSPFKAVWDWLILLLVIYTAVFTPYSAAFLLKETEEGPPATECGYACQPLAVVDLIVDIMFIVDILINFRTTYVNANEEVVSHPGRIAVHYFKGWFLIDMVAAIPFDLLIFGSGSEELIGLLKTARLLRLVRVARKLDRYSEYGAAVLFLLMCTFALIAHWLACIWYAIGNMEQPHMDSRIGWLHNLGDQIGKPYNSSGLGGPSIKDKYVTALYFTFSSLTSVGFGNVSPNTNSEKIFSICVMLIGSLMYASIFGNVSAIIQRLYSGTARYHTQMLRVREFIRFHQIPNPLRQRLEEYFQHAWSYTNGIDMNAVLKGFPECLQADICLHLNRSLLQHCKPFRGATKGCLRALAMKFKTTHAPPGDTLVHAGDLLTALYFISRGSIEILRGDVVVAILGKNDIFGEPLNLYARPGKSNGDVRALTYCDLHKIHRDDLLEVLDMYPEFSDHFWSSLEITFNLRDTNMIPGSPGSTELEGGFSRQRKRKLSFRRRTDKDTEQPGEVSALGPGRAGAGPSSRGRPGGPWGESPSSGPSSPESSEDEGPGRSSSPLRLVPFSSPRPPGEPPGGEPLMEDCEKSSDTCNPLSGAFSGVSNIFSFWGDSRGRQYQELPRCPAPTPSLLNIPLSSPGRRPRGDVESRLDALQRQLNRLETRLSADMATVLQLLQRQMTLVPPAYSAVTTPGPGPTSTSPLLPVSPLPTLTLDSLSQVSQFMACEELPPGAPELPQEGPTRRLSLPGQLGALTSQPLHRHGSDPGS
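Note: peak tail current of the secondary pulse compared with the same well before compound.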

Question: How did the “hERG current change (%, negative = inhibition) at 10uM” value turn out when `O=C(CSc1ccccc1)Nc1cccc(S(=O)(=O)N2CCOCC2)c1` was run?
Answer: -25.4%

Question: How did the “hERG current change (%, negative = inhibition) at 10uM” value turn out when `CN(CCCC(=O)NCc1ccco1)S(=O)(=O)c1ccccc1` was run?
Answer: -5.89%

Question: How did the “hERG current change (%, negative = inhibition) at 10uM” value turn out when `O=C1c2ccccc2C(=O)C12OC2c1cccc2ccccc12` (stereo not shown) was run?
Answer: -69.2%

Question: `CCOc1ccc(NC(=O)CN(C)C(=O)c2ccc(N3CCCCC3)c([N+](=O)[O-])c2)cc1OCC` was tested. Which “hERG current change (%, negative = inhibition) at 10uM” value did it give?
Answer: -57.6%

Question: For `CCC1Oc2ccc(C)cc2N(CC(=O)NC2CCCCC2)C1=O` (stereo not shown), which “hERG current change (%, negative = inhibition) at 10uM” value is on record?
Answer: 5.8%

Question: How did the “hERG current change (%, negative = inhibition) at 10uM” value turn out when `CSc1ccc(NC(=O)CC(C)=O)cc1` was run?
Answer: -21.3%

Question: For `CCOC(=O)c1cc(C)[nH]c(=S)c1C#N`, which “hERG current change (%, negative = inhibition) at 10uM” value is on record?
Answer: -23.4%

Question: How did the “hERG current change (%, negative = inhibition) at 10uM” value turn out when `COc1ccccc1OCC(O)COC(N)=O` (stereo not shown) was run?
Answer: 10.3%

Question: With `CC1CC(C)CN(C(=O)c2cc(S(=O)(=O)N3CCCCC3)ccc2Cl)C1` (stereo not shown) as the compound, how does the “hERG current change (%, negative = inhibition) at 10uM” value read?
Answer: -37.7%

Question: `CCCCn1c(O)c(C(C)=NC(C)c2ccccc2)c(=O)[nH]c1=O` (stereo not shown) was tested. Which “hERG current change (%, negative = inhibition) at 10uM” value did it give?
Answer: -22.3%

Question: For `CCOC(=O)c1cnc(-c2ccccc2)nc1Oc1ccc(OC)cc1`, which “hERG current change (%, negative = inhibition) at 10uM” value is on record?
Answer: 14.2%

Question: How did the “hERG current change (%, negative = inhibition) at 10uM” value turn out when `COc1ccccc1C(=O)Nc1nc(N)n(-c2ccccc2)n1` was run?
Answer: 13.8%

Question: Which “hERG current change (%, negative = inhibition) at 10uM” value does the source give for `CCC(CO)NCc1ccc(OCC(=O)Nc2cccc(C(F)(F)F)c2)c(OC)c1` (stereo not shown) here?
Answer: -43.6%

Question: `Cn1c(Nc2ccc(F)cc2)nc2ccccc21` was tested. Which “hERG current change (%, negative = inhibition) at 10uM” value did it give?
Answer: -51.7%

Question: `CCn1c(/C=C/Nc2ccccc2)[n+](CC)c2cc(Cl)c(Cl)cc21.[I-]` was tested. Which “hERG current change (%, negative = inhibition) at 10uM” value did it give?
Answer: -79.3%

Question: With `O=C1C[C@H](NC(=O)OCc2ccccc2)CO1` as the compound, how does the “hERG current change (%, negative = inhibition) at 10uM” value read?
Answer: 6.32%

Question: For `CCCN(CC(=O)Nc1ccc(Cl)cc1Cl)C(=O)/C=C/c1cccc([N+](=O)[O-])c1`, which “hERG current change (%, negative = inhibition) at 10uM” value is on record?
Answer: -15.6%

Question: For `Cc1ccc(-c2nnc(SCC(=O)Nc3nccs3)n2N)cc1`, which “hERG current change (%, negative = inhibition) at 10uM” value is on record?
Answer: -10.4%

Question: With `O=C(N/N=C/c1coc2ccccc2c1=O)c1ccccc1Br` as the compound, how does the “hERG current change (%, negative = inhibition) at 10uM” value read?
Answer: -0.324%

Question: Which “hERG current change (%, negative = inhibition) at 10uM” value does the source give for `COc1ccc(Nc2nccc(-c3ccc(C#N)cc3)n2)cc1` here?
Answer: 1.36%

Question: For `O=C(CSc1nnc(NC(=O)c2ccccc2C(=O)O)s1)Nc1ccccc1Cl`, which “hERG current change (%, negative = inhibition) at 10uM” value is on record?
Answer: 24%

Question: Which “hERG current change (%, negative = inhibition) at 10uM” value does the source give for `CCOc1ccc(C(=O)NC(C(=O)NCCc2ccc(S(N)(=O)=O)cc2)C(C)C)cc1` (stereo not shown) here?
Answer: 13.4%

Question: `O=C(CCCCCN1C(=O)CCC1=O)Nc1ccc2c(c1)OCCO2` was tested. Which “hERG current change (%, negative = inhibition) at 10uM” value did it give?
Answer: 8.47%

Question: `COCCN(CC(=O)NCc1ccccc1)C(=O)CCC(=O)Nc1ccccn1` was tested. Which “hERG current change (%, negative = inhibition) at 10uM” value did it give?
Answer: 4.54%

Question: For `O=C(CNC(=O)c1cccc(Br)c1)NCCc1nc2ccccc2[nH]1`, which “hERG current change (%, negative = inhibition) at 10uM” value is on record?
Answer: 5.59%

Question: How did the “hERG current change (%, negative = inhibition) at 10uM” value turn out when `c1ccc(-c2ncc3ccccn23)cc1` was run?
Answer: -3.24%

Question: For `COc1ccc(Nc2ccnc3ccccc23)cc1.Cl`, which “hERG current change (%, negative = inhibition) at 10uM” value is on record?
Answer: -33.8%

Question: For `Cc1ccccc1NC(=O)COC(=O)c1cccc(S(=O)(=O)N2CCCCC2)c1`, which “hERG current change (%, negative = inhibition) at 10uM” value is on record?
Answer: -6.55%

Question: With `CCOC(=O)c1cc2c(=O)n3ccccc3nc2n(CC(C)C)c1=NC(=O)c1c(-c2c(F)cccc2Cl)noc1C` as the compound, how does the “hERG current change (%, negative = inhibition) at 10uM” value read?
Answer: 5.66%

Question: Which “hERG current change (%, negative = inhibition) at 10uM” value does the source give for `COc1cc(CNCc2ccccn2)ccc1OCC(N)=O.Cl` here?
Answer: -0.0507%

Question: For `Nc1nnc(Cc2cccc(Br)c2)s1`, which “hERG current change (%, negative = inhibition) at 10uM” value is on record?
Answer: 3.51%

Question: For `CC1CCCC(NC(=O)c2cccc(N3CCCC3=O)c2)C1C` (stereo not shown), which “hERG current change (%, negative = inhibition) at 10uM” value is on record?
Answer: -13.5%

Question: How did the “hERG current change (%, negative = inhibition) at 10uM” value turn out when `CCCCN1C(=O)c2ccc(C(=O)Nc3c(N)n(CCCC)c(=O)n(C)c3=O)cc2C1=O` was run?
Answer: -51.9%

Question: Which “hERG current change (%, negative = inhibition) at 10uM” value does the source give for `Cc1ccc(NC(=O)c2ccc(N3CCCC3=O)cc2)cc1S(=O)(=O)N1CCCCC1` here?
Answer: -3.33%

Question: How did the “hERG current change (%, negative = inhibition) at 10uM” value turn out when `O=C(Nc1cccc(Cl)c1)NC1CCCCC1` was run?
Answer: 8.14%

Question: `O=C(Nc1c2c(nn1-c1ccc(F)cc1)CS(=O)C2)c1ccco1` (stereo not shown) was tested. Which “hERG current change (%, negative = inhibition) at 10uM” value did it give?
Answer: -21.4%

Question: How did the “hERG current change (%, negative = inhibition) at 10uM” value turn out when `c1cc(OCCCN2CCCCC2)ccc1CN1CCCCC1` was run?
Answer: 14.1%

Question: Which “hERG current change (%, negative = inhibition) at 10uM” value does the source give for `CCC(C)c1ccc(OCCN2CCCC2)cc1` (stereo not shown) here?
Answer: -15.4%

Question: How did the “hERG current change (%, negative = inhibition) at 10uM” value turn out when `Cc1cc(NC(=O)CCC(=O)N(CCc2ccccc2)C(C(=O)NC2CCCC2)c2ccco2)no1` (stereo not shown) was run?
Answer: -66.1%

Question: How did the “hERG current change (%, negative = inhibition) at 10uM” value turn out when `CCn1nc(NS(=O)(=O)c2ccc([N+](=O)[O-])cc2)c2cc3ccccc3nc21` was run?
Answer: 19.3%

Question: How did the “hERG current change (%, negative = inhibition) at 10uM” value turn out when `O=Cc1cn(CCC(=O)O)nc1-c1cccc(Br)c1` was run?
Answer: 24.2%

Question: Which “hERG current change (%, negative = inhibition) at 10uM” value does the source give for `COC(=O)c1ccc(Oc2nc(NC(C)(C)C)nc(N3CCOCC3)n2)cc1` here?
Answer: -16.1%

Question: `C=CCSc1nc2c(c(-c3ccsc3)c1C#N)CN(C)CC2` was tested. Which “hERG current change (%, negative = inhibition) at 10uM” value did it give?
Answer: -65.2%

Question: How did the “hERG current change (%, negative = inhibition) at 10uM” value turn out when `COc1ccc2c(Cl)c(C(=O)N/N=C3\CCCC(=O)C3)sc2c1` was run?
Answer: -9.05%

Question: `O=C(c1cc(-c2ccccc2)on1)N1CCCc2ccccc21` was tested. Which “hERG current change (%, negative = inhibition) at 10uM” value did it give?
Answer: -18.1%

Question: Which “hERG current change (%, negative = inhibition) at 10uM” value does the source give for `CN1C[C@@H]2C(c3ccccc3)C3(c4ccccc4)CC2(C3)[C@H]1c1ccccc1` (stereo partly shown) here?
Answer: -25.7%

Question: How did the “hERG current change (%, negative = inhibition) at 10uM” value turn out when `CCCCN(C)C1CCN(C(=S)Nc2cccc(SC)c2)CC1` was run?
Answer: -59.8%

Question: How did the “hERG current change (%, negative = inhibition) at 10uM” value turn out when `CCCCOc1cc(C(=O)OCCN(CC)CC)ccc1N` was run?
Answer: -60.6%

Question: `O=C(N/N=C\c1ccc(CNS(=O)(=O)c2ccccc2)o1)C(=O)Nc1ccc(F)cc1` was tested. Which “hERG current change (%, negative = inhibition) at 10uM” value did it give?
Answer: -22.3%

Question: `CCCCOC(=O)C[N+](C)(C)CCOC1CC2CCC1(C)C2(C)C.[Br-]` (stereo not shown) was tested. Which “hERG current change (%, negative = inhibition) at 10uM” value did it give?
Answer: -52.7%

Question: How did the “hERG current change (%, negative = inhibition) at 10uM” value turn out when `C=CCn1c(SCC(=O)N2CCOCC2)nc2sc3c(c2c1=O)CCCC3` was run?
Answer: -53.9%

Question: `Cc1ccc(NC(=O)NNC(=O)c2cc3ccccc3cc2O)c(C)c1` was tested. Which “hERG current change (%, negative = inhibition) at 10uM” value did it give?
Answer: 27.4%

Question: How did the “hERG current change (%, negative = inhibition) at 10uM” value turn out when `CCN1CC(CN(C)Cc2nc(-c3ccc(Cl)cc3)no2)CC1=O` (stereo not shown) was run?
Answer: -59.1%

Question: For `CCOC(=O)c1cc(CC)sc1NC(=O)Cc1ccccc1`, which “hERG current change (%, negative = inhibition) at 10uM” value is on record?
Answer: 25.9%

Question: Which “hERG current change (%, negative = inhibition) at 10uM” value does the source give for `O=C(O)c1ccc(NS(=O)(=O)c2ccc(Cl)cc2)cc1` here?
Answer: 0.513%
